Assay outcomes: PubChem BioAssay, National Center for Advancing Translational Sciences (NCATS)
KDM5B inh: Primary screen for KDM5B Histone Demethylases FDH-coupled qHTS; Lysine-specific demethylase 5B (Homo sapiens), Q9UGL1; KDM5B demethylase, FDH-coupled NADH fluorescence (FDH is formaldehyde dehydrogenase); Potency, µM (doses to about 57.7 µM), usual class: inhibitors; 2.6% of 220,000 active; AID 1347165, 2019; further: nearly all actives have a fitted effect of over 70% in size
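KDM5BΔAP (200 nM final) in 50 mM HEPES pH 7.5, 0.01% Tween-20 was preincubated 10 min at RT with compound over a concentration range. Substrate mix (H3K4me3 12.5 µM, α-KG 25 µM, Fe²⁺, ascorbate, NAD⁺, FDH) was added, and NADH fluorescence change over 30 min gave dose-response curves.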
SNCA viab count: GF-AFC viability counterscreen for inhibitors of alpha-synuclein gene (SNCA) expression; HEK-293-SNCA-luc viability, GF-AFC fluorescence, 24 h; Potency, µM (series often up to 57.1 µM), actives largely listed as cytotoxic; 0.12% of 150,000 active; further: nearly all actives have a fitted effect of over 30% in size
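HEK-293-SNCA-luc cells (1500/well) plated 24 h, then exposed 24 h to a dilution series; GF-AFC added 30 min at 37C, fluorescence 405/540 nm; normalised to medium-only and DMSO wells, Hill fit.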
SNCA expr inhib: Primary qHTS assay for inhibitors of alpha-synuclein gene (SNCA) expression | HEK-293 SNCA-luciferase knock-in, luminescence, 24 h | Potency, µM (series often up to 57.2 µM), most hits filed as inhibitors | 0.17% of 140,000 active; further: nearly all actives have a fitted effect of over 45% in size
IP6K1 inhibitor: Primary qHTS assay for small molecule inhibitors of Inositol hexaphosphate kinase 1 (IP6K1); IP6K1 kinase, ADP-Glo luminescence, 2 h; hits give low values; activity change, % (series mostly up to about 58 µM); 0.81% of 140,000 active; AID 1645851, 2021; in the data active means activity change below about -25%
Target sequence (Q92551 whole entry, looked up): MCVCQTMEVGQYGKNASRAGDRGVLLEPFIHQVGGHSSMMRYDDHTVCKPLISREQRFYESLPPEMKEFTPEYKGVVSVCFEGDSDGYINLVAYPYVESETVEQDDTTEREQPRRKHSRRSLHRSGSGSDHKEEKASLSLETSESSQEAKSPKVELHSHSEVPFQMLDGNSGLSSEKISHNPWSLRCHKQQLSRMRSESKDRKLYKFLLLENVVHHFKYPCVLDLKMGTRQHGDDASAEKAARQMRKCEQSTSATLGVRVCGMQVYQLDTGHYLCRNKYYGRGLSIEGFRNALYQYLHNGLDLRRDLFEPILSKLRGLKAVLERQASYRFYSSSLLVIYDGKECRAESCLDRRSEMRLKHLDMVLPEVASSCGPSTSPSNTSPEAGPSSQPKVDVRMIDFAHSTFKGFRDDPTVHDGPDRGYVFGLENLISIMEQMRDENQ
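ADP-Glo luminescence measures ADP made by human IP6K1 during a 2 h RT reaction with ATP/IP6 (mix at 1.3 mM/130 uM); top library doses 57.5 and 19.1 uM final.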
Large screens that a line does not name were inactive; ! = not confirmed by another sample. A selection: hits, their analogues and other compounds. The true share with any hit is near 2.8%. Unless noted, the call rests on the fitted dose curve; in most records, active means well fitted curve in the direction sought with a large enough effect; inconclusive means small, poorly fitted or top-dose-only effect, or another doubt; inactive means no such curve, though single readings can be large; an effect the other way counts as inactive or inconclusive.

Cc1sc(C)c(CNc2ccccc2)c1CNc1ccccc1	none (no result: SNCA viab count, SNCA expr inhib, IP6K1 inhibitor)
Cc1ccccc1-c1nc2scc(CCNC(=O)C(=O)Nc3c(C)cccc3C)n2n1	none (no result: SNCA viab count, SNCA expr inhib, IP6K1 inhibitor)
CCNC(=O)c1ccc2c(c1)C1(CCN(CC3CC3)C1)CN2Cc1ccccc1 (configuration not stated)	KDM5B inh 35µM
COc1ccc(-c2ncc3c(n2)OCCN(C)C3=O)cc1OC	KDM5B inh 28µM
COc1ccccc1-c1cc(C(=O)NCc2c(C)cc(C)[nH]c2=O)c2c(c1)N(C)CCO2	KDM5B inh inconclusive, SNCA viab count inconclusive, SNCA expr inhib inconclusive
COc1cccc(C(=O)NCc2nnc3c(-c4nc(C)no4)cccn23)c1	KDM5B inh 28µM
CCOc1ccccc1CN1CCc2n[nH]c(=O)n2CC1	none
c1cncc(CN2CCC[C@H]2c2nc(-c3ccnc(N4CCCC4)c3)no2)c1	KDM5B inh 35.5µM
CCNC(=O)c1ccc2c(c1)C1(CCCN(C)C1)CN2C (configuration not stated)	KDM5B inh 32µM
Cc1nnc([C@@H]2CC(F)(F)CN2C(=O)c2ccoc2C)o1	none
CC(C)CNC(=O)c1ccc(-c2nnc3ccc(NC(=O)C4CC4)cn23)cc1	KDM5B inh 14µM, SNCA expr inhib inconclusive
Cc1ccc(-c2cc3c(=O)n(CCNC(=O)c4cccc(Cl)c4)ccn3n2)c(C)c1	KDM5B inh 28µM
Cc1ccnc(CC(C)N(C)C(=O)c2cc(-c3cnn(C)c3)nc3ccccc23)c1 (configuration not stated)	KDM5B inh 22µM
O=C1NCCCCCCN(Cc2cccc(OC(F)(F)F)c2)[C@H]2CCC[C@@H]12	KDM5B inh 5.6µM
CCCCCCCCSCC(N)=O	none (no result: SNCA viab count, SNCA expr inhib, IP6K1 inhibitor)
Cc1cn2nc(C(=O)NCc3cccc(Cl)c3)cc2c(N(C)Cc2ccccc2)n1	KDM5B inh 25µM
O=C1COc2ccc(Nc3ccc(Cl)cc3)nc2CN1Cc1nc2ccccc2s1	KDM5B inh 35.5µM, SNCA viab count 31.6µM, SNCA expr inhib inconclusive
O=C(c1ccccc1)N1CCC(N2CCCNC2=O)CC1	none
NC(=O)c1cccc(-c2cc3c(cn2)CN(Cc2ccccc2)CCN3)c1	KDM5B inh 32µM
COc1ccc(CC(=O)NC2CCN(c3nc4ncccc4o3)CC2)cc1	KDM5B inh 31.6µM
COCC1CCN(C(=O)[C@@H]2CN(c3cnccn3)C[C@H]2COC)CC1	KDM5B inh 25µM
Cc1nnc([C@@H]2CC(F)(F)CN2C(=O)c2cccc3[nH]ccc23)o1	KDM5B inh 28µM
Cc1c(C)n2c3c(=O)[nH]c(=O)n(C)c3nc2n1CCNc1ccc(Oc2ccccc2)cc1	none (no result: SNCA viab count, SNCA expr inhib, IP6K1 inhibitor)
COc1cc(F)ccc1-c1nc(N2CCOCC2)cc2c1CN(c1ccccc1)C2=O	KDM5B inh 10µM
COc1ccccc1-n1cc(-c2nc(C3CCOC3)no2)cn1 (configuration not stated)	KDM5B inh 28µM
COc1ccc(Cc2nc3nccc(-c4ccc5c(c4)OCCCO5)n3n2)cc1	KDM5B inh inconclusive
CCc1ccc(C(=O)N2C[C@@H](COC)[C@H](c3nc(COC)no3)C2)cc1	none
O=C(NC1CC1)c1nc(-c2cccc(C(F)(F)F)c2)c2cnccn12	none
CC(Sc1nc2ccccc2o1)C(=O)Nc1ccc(Cl)cc1 (configuration not stated)	none (no result: SNCA viab count, SNCA expr inhib, IP6K1 inhibitor)
O=C(NCc1ccccc1)c1cccc(NC(=S)Nc2ccc(Br)cc2Cl)c1	none (no result: SNCA viab count, SNCA expr inhib, IP6K1 inhibitor)
COc1ccccc1CNC(=O)[C@H]1CCC[C@H]1NC(=O)c1ccncc1	SNCA viab count inconclusive
COc1cccc(-c2ccc(C(=O)NCCNC(=O)C3CC3)cc2)c1	none (no result: KDM5B inh, SNCA viab count, SNCA expr inhib)
NC(=O)c1cc(-c2cc(NCc3cccnc3)nc3[nH]ccc23)ccc1F	KDM5B inh 25µM
c1cc2c(cc1N1CCC(N[C@H]3C[C@@H]4OCC[C@H]34)CC1)CCC2	none
COc1ccc(-c2nc3c(c(=O)[nH]2)CCN(C(=O)COc2ccccc2C)C3)cc1	KDM5B inh 25.1µM
Cc1cnc(C(=O)N2CCCC(CCc3cccc(F)c3)C2)cn1 (configuration not stated)	none
O=C1COc2ccc(-c3ccc4c(c3)OCO4)nc2CN1Cc1ccc(C(F)(F)F)cc1	KDM5B inh 31.6µM
COc1ccc(CC(=O)NC2CCN(c3nnc4cccc(C)n34)CC2)cc1	KDM5B inh 28.2µM
CC(C)C(NC(=O)C(C)(c1ccccc1)c1ccccc1)c1ccccc1 (configuration not stated)	none (no result: SNCA viab count, SNCA expr inhib, IP6K1 inhibitor)
O=C(Nc1cccn2nc(C3CCC3)nc12)c1ccc(F)cc1	none
COCc1nc2nccc(-c3ccc4c(c3)OCCCO4)n2n1	KDM5B inh 17.8µM
Cc1nsc(N)c1C(=O)N(C)CCOc1ccccc1Cl	none (no result: SNCA viab count, SNCA expr inhib, IP6K1 inhibitor)
c1ccc(-c2nc3ncccc3[nH]2)cc1	KDM5B inh 32µM!
C=CC(=O)Nc1cccc(Oc2nc(Nc3ccc(N4CCN(C)CC4)cc3)ncc2Cl)c1	SNCA viab count 3µM! (no result: KDM5B inh)
O=C1[C@H](Cc2ccc(O)cc2)N2C(=O)CCN(C(=O)NCc3ccccc3)[C@H]2CN1Cc1cccc2ccccc12	SNCA viab count 24µM, SNCA expr inhib inconclusive (no result: KDM5B inh, IP6K1 inhibitor)
COCCNC(=O)N[C@@H]1CN(c2ncccn2)C[C@H]1CN(C)C	KDM5B inh 22µM
COc1ccc(-c2ccnc(N[C@H]3CO[C@H]4[C@@H]3OC[C@H]4OC(=O)Nc3ccc(C(C)(C)C)cc3)n2)cc1	KDM5B inh 25.1µM
CC1(C)CC(Nc2nccc(-c3cnn(-c4ccccc4)c3)n2)CC(C)(C)N1	KDM5B inh 28µM
CC(=O)NCC(=O)N1Cc2ccccc2CC2(CCCCN2CC2CCNC2)C1 (configuration not stated)	KDM5B inh 2.8µM
COc1ccccc1C(=O)Nc1ccc([C@@H](O)[C@H]2COCC(=O)N2Cc2ccccc2F)cc1	none
O=C([C@H]1CCC[C@H](O)C1)N1CCN(c2ccnc3nncn23)CC1	KDM5B inh inconclusive
Cc1cc(C[C@@H]2COC[C@@H]2NC(=O)c2cnn3ccccc23)on1	KDM5B inh 28µM
COC(=O)C[C@H]1[C@]2(C)C3=C(C)[C@H](c4ccoc4)C[C@H]3O[C@@H]2[C@H](O)C2[C@](C)(C(=O)OC)C=CC(=O)[C@@]21C (some centres not stated)	none (no result: KDM5B inh, SNCA expr inhib)
N#Cc1cccnc1-c1ccc(C(=O)N2CCC(NC(=O)c3ccccc3F)CC2)cc1	none (no result: KDM5B inh)
